Our source for the growth values is PubChem BioAssay (NCI).

About 83,000 compounds went through this panel and 20% of them were active in at least one assay; those are over-represented in the sample as a whole.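 In brief: 96-well plates, 48 h treatment, single concentration, percent growth endpoint.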 Activity calls are given as the source filed them. How the source made its calls: active means growth percent below 10; inactive means the rest.

In this test the test system is LOX IMVI melanoma. Description: NCI-60 one-dose screen, 48 h (100 = growth as untreated, 0 = no growth, -100 = all killed). The settings on record: 10 µM unless noted.
Regarding `C=C(C)[C@@H]1CC[C@]2(C(=O)OC)CC[C@]3(C)[C@H](CC[C@@H]4[C@@]5(C)C/C(=C/c6cccc(I)c6)C(=O)C(C)(C)[C@@H]5CC[C@]43C)[C@@H]12`, the growth was 91.9% (inactive). The value for `N#Cc1c(-c2ccc(Cl)cc2)nc(NN=Cc2ccco2)nc1N1CCOCC1` was 78.7% (inactive). The value for `C=CC(=O)Nc1cccc(Nc2nc(SC)nc(-c3cccc([N+](=O)[O-])c3)c2C#N)c1` was 46.1% (inactive). In the case of `COc1ccc(/C=C/C(=O)c2ccc(O)c(CN3CCN(c4cc5c(cc4F)c(=O)c(C(=O)O)cn5C4CC4)CC3)c2)cc1`, the growth is 12.8% (inactive).

`COc1cc2nc(N3CCCC3)nc(Nc3ccccc3)c2cc1OC`: the growth is -92.6% (active).

Regarding `COc1cccc(-c2nc3sccn3c2-c2ccnc(NCCNS(=O)(=O)c3ccccc3)c2)c1`, the growth is 24% (inactive). As for `COc1cc(/C=C/C(=O)c2c(C)oc3nc[nH]c(=O)c23)cc(OC)c1OC`, the figure is 66.2% (inactive); as for `C=C(C)[C@@H]1CC[C@]2(C(=O)OC)CC[C@]3(C)[C@H](CC[C@@H]4[C@@]5(C)C/C(=C/c6ccc(OC)cc6)C(=O)C(C)(C)[C@@H]5CC[C@]43C)[C@@H]12`, 79.6% (inactive); as for `O=S(=O)(Nc1ccc(I)cc1F)c1ccc(-c2cnc(C3CC3)o2)cc1`, 52.5% (inactive). As for `COc1cc2nc(N3CCCC3)nc(NCCc3ccccc3)c2cc1OC`, the figure is -74.8% (active); as for `COc1ccc(Nc2nc(SC)nc(-c3cccc([N+](=O)[O-])c3)c2C#N)cc1`, 70.8% (inactive); as for `COc1cc(CNc2oc(-c3ccccc3)c(-c3ccccc3)c2C#N)cc(CN2CCN(C)CC2)c1O`, -74.6% (active). Take `COc1ccc(-c2nc3ccc(-c4nc5ccc(N6CCN(c7ccncc7)CC6)cc5[nH]4)cc3[nH]2)cc1OC`: the growth was 16.9% (inactive). The value for `O=C1/C(=C/c2cn(-c3ccccc3)nc2-c2ccccc2)SC(=S)N1CCc1ccccc1` was 99.3% (inactive).

Take `CCCN1CCN(c2ccc3nc(-c4ccc5nc(-c6ccc(OCC)cc6)[nH]c5c4)[nH]c3c2)CC1`: the growth was -95% (active). `COc1cccc(-c2nc3sccn3c2-c2ccnc(NCCCNS(=O)(=O)c3cccc(F)c3)c2)c1`: the growth was 23.7% (inactive). As for `Cn1c(=O)c2c(nc3n(-c4ccc(Cl)cc4Cl)c(Sc4nc(-c5ccccc5)c(C#N)c(=O)[nH]4)cn23)n(C)c1=O`, the figure is 33.5% (inactive); as for `O=C(/C=C/c1ccccc1)c1ccc(O)c(CN2CCN(c3cc4c(cc3F)c(=O)c(C(=O)O)cn4C3CC3)CC2)c1`, 6.26% (active); as for `C=CC(=O)Nc1cccc(-c2nc(SC)nc(Nc3ccccc3OC)c2C#N)c1`, 16.9% (inactive). As for `COc1cccc(-c2nc3sccn3c2-c2ccnc(NCCNS(=O)(=O)c3ccc(F)cc3)c2)c1`, the figure is 25.1% (inactive); as for `COc1cc2nc(N3CCCC3)nc(NCc3ccccc3)c2cc1OC`, 10% (inactive); as for `N#Cc1c(-c2ccc(Cl)cc2)nc(N/N=C/c2cccc(Br)c2)nc1N1CCOCC1`, 79.8% (inactive).

As to `CSc1nc(-c2cccc(NC(=O)CCl)c2)c(C#N)c(=O)n1C`, the growth was -91.6% (active). As for `C=CC(=O)Nc1cccc(-c2nc(SC)nc(NCCc3ccc(OC)c(OC)c3)c2C#N)c1`, the figure is 56.6% (inactive); as for `O=C(/C=C/c1cccc([N+](=O)[O-])c1)c1ccc(O)c(CN2CCN(c3cc4c(cc3F)c(=O)c(C(=O)O)cn4C3CC3)CC2)c1`, -93.5% (active).

For the compound `COc1cc(/C=C/C(=O)c2ccc(O)c(CN3CCN(c4cc5c(cc4F)c(=O)c(C(=O)O)cn5C4CC4)CC3)c2)cc(OC)c1OC`, the growth was 20.7% (inactive). The value for `CC(C)(O)c1cn(CCCCN2C(=O)C(=O)c3ccccc32)nn1` was 91.6% (inactive); that for `COC(=O)[C@]12CCC(C)(C)C[C@H]1[C@H]1C(=O)C[C@@H]3[C@@]4(C)c5c([nH]c6ccccc6c5=O)C(C)(C)[C@@H]4CC[C@@]3(C)[C@]1(C)CC2` was 58.3% (inactive); that for `N=C(N)c1ccc(-c2ccc(-c3ccc4ccccc4c3)s2)s1` was -56.6% (active). The value for `C=CC(=O)Nc1cccc(-c2nc(SC)nc(NCCN3CCOCC3)c2C#N)c1` was 85.5% (inactive). As for `COc1cc(C=Nc2oc(-c3ccccc3)c(-c3ccccc3)c2C#N)cc(CN2CCCCC2)c1O`, the figure is 87.7% (inactive).

Take `CC1=NN(c2nc(-c3ccc(Cl)cc3)c(C#N)c(N3CCOCC3)n2)C(=O)C1`: the growth is 75.5% (inactive).
